Records with an inconclusive call do not appear. Activity calls are given as the source filed them. Unless noted, the call rests on the fitted dose curve; in most records, active means well fitted curve in the direction sought with a large enough effect in the repeat runs; inconclusive means weak or mixed curves; inactive means no such curve, though single readings can be large; an effect the other way counts as inactive or inconclusive.
Key:
[1] = qHTS assay to identify aromatase inhibitors - cell viability counter screen (AID 743084);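 further: cells stimulated with testosterone during compound exposure; nearly all actives have a fitted effect of over 55% in size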; further: potency means the concentration at half of the fitted maximal effect
[2] = target: Aryl hydrocarbon receptor (Homo sapiens) (UniProt P35869); assay: qHTS assay to identify small molecule that activate the aryl hydrocarbon receptor (AhR) signaling pathway (AID 743085); further: nearly all actives have a fitted effect of over 15% in size; further: potency means the concentration at half of the fitted maximal effect;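 on activation: HG2L7.5c1 human HepG2 liver cells with stably integrated DRE-driven firefly reporter; series mostly up to about 70 µM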
Chain of Aryl hydrocarbon receptor (Homo sapiens) (P35869 whole entry, looked up): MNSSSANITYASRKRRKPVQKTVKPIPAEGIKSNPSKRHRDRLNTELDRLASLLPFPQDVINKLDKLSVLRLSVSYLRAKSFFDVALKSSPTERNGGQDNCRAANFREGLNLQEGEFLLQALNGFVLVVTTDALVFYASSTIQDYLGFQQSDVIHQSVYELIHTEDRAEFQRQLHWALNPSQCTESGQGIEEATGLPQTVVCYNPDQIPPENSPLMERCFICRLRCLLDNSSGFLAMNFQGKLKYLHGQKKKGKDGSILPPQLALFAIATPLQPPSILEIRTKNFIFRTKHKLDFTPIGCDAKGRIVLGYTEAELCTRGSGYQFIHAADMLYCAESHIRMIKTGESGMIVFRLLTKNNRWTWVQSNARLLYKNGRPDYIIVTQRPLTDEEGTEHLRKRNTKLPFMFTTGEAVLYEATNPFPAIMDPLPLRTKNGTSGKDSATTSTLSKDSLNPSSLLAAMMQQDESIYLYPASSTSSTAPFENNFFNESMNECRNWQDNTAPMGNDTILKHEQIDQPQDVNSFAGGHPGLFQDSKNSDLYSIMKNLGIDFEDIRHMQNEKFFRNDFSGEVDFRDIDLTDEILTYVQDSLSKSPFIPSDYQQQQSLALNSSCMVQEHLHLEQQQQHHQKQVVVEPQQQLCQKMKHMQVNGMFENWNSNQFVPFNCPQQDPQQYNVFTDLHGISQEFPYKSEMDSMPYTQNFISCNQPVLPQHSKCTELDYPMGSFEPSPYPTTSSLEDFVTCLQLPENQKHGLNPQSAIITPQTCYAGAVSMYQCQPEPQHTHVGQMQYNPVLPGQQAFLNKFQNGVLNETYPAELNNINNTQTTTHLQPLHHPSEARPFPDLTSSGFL
Summary of the method: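 24 h compound exposure, 37C, HepG2-derived HG2L7.5c1 cells with DRE-responsive luciferase. Readouts: fluorescence viability, then luminescence at room temperature after 30 min.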

[3] = qHTS assay to identify small molecule that activate the aryl hydrocarbon receptor (AhR) signaling pathway - cell viability counter screen (AID 743086); further: nearly all actives have a fitted effect of over 45% in size; further: potency means the concentration at half of the fitted maximal effect
Summary of the method: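 HepG2-AhR-luc (HG2L7.5c1) cells, 4000/well, were preincubated 5 h at 37C, exposed to compound in qHTS format for 24 hr at 37C, then given CellTiter-Fluor for 30 min; viability was read as fluorescence in the reporter wells.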

[4] = qHTS assay to identify small molecule antagonists of the peroxisome proliferator-activated receptor gamma (PPARg) signaling pathway - cell viability counter screen (AID 743194); further: nearly all actives have a fitted effect of over 55% in size; further: potency means the concentration at half of the fitted maximal effect
Summary of the method: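 PPARg-UAS-bla HEK293H cells were plated, rested 5 h at 37 C, then treated with compounds plus rosiglitazone (50 nM final) for 17 h at 37 C; viability was then read by CellTiter-Glo luminescence after 30 min at room temperature.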

[5] = qHTS assay for small molecule agonists of the antioxidant response element (ARE) signaling pathway - cell viability counter screen (AID 743203; calls by dose curve; further: nearly all actives have a fitted effect of over 55% in size; further: potency means the concentration at half of the fitted maximal effect)
Summary of the method: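 ARE-bla HepG2 cells were plated, rested 5 h at 37C/5% CO2, then exposed to compounds in DMSO for 16 h. Viability was read as CellTiter-Glo luminescence after 30 min at room temperature, in the same wells as the ARE screen.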

[6] = qHTS assay for small molecule activators of the heat shock response signaling pathway - cell viability counter screen (AID 743209); further: nearly all actives have a fitted effect of over 50% in size; further: potency means the concentration at half of the fitted maximal effect
Summary of the method: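 HSE-bla HeLa cells plated overnight, then exposed to Tox21 compounds (23 nL in DMSO) for 5 h at 37 C. After the bla reporter read, CellTiter-Glo was added in the same wells and luminescence read after 30 min at room temperature.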

[7] = qHTS assay to identify small molecule agonists of the peroxisome proliferator-activated receptor delta (PPARd) signaling pathway - cell viability counter screen (AID 743211); further: nearly all actives have a fitted effect of over 55% in size; further: potency means the concentration at half of the fitted maximal effect
Summary of the method: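 Luminescent ATP viability assay (CellTiter-Glo, 30 min RT) in UAS-bla HEK293H cells carrying the PPAR delta reporter construct, 3000 cells/well, after a 17 h compound treatment at 37 C.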

[8] = qHTS assay to identify small molecule agonists of the farnesoid-X-receptor (FXR) signaling pathway - cell viability counter screen (AID 743218); further: nearly all actives have a fitted effect of over 45% in size; further: potency means the concentration at half of the fitted maximal effect
Summary of the method: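 FXR-UAS-bla HEK 293T cells exposed to compounds for 16 h at 37C. Cytotoxicity read in the same wells by CellTiter-Glo luminescence after 30 min at room temperature, following the beta-lactamase FRET read.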

[9] = target: Vitamin D3 receptor (Homo sapiens) (UniProt P11473); assay: qHTS assay to identify small molecule antagonists of the vitamin D receptor (VDR) signaling pathway (AID 743223; active means well fitted inhibition curve with a large enough effect in the signal ratio in the repeat runs, not every such curve was filed as active; the % refers to the signal ratio; further: potency means the concentration at half of the fitted maximal effect)
Chain of Vitamin D3 receptor (Homo sapiens) (P11473 whole entry, looked up): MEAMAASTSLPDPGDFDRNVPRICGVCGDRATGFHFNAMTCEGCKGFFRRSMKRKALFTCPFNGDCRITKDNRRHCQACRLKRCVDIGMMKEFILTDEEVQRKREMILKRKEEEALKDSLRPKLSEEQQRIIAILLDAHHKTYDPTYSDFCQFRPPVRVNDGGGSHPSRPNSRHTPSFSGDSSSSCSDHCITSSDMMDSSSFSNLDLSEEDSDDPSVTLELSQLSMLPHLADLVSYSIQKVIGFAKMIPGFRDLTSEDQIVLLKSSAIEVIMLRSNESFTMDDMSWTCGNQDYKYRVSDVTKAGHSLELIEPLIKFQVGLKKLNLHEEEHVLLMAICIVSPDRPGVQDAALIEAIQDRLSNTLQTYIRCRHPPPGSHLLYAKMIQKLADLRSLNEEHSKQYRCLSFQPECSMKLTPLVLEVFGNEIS
Summary of the method: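 Agonist 1alpha,25-dihydroxyvitamin D3 (3 nM in well) was added with each compound to VDR-bla cells preincubated 4 h. Cells stood 16 h at 37C, then FRET substrate 2 h at room temperature; fluorescence intensity recorded.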

[10] = qHTS assay to identify small molecule antagonists of the peroxisome proliferator-activated receptor delta (PPARd) signaling pathway - cell viability counter screen (AID 743213); further: nearly all actives have a fitted effect of over 50% in size; further: potency means the concentration at half of the fitted maximal effect
Summary of the method: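 Cytotoxicity counter screen: CellTiter-Glo luminescence read 30 min after addition, in the same wells as the reporter assay. There, PPARd UAS-bla HEK293H cells (3000/well) were treated 17 h at 37 C with compound and 300 nM L165041.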

[11] = target: Peroxisome proliferator-activated receptor delta (Homo sapiens) (UniProt Q03181); assay: qHTS assay to identify small molecule antagonists of the peroxisome proliferator-activated receptor delta (PPARd) signaling pathway (AID 743215; active means well fitted inhibition curve with a large enough effect in the signal ratio in the repeat runs, not every such curve was filed as active; the % refers to the signal ratio;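 further: cells stimulated with agonist L165041 at 300 nM final during compound exposure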; further: potency means the concentration at half of the fitted maximal effect)
Chain of Peroxisome proliferator-activated receptor delta (Homo sapiens) (Q03181 whole entry, looked up): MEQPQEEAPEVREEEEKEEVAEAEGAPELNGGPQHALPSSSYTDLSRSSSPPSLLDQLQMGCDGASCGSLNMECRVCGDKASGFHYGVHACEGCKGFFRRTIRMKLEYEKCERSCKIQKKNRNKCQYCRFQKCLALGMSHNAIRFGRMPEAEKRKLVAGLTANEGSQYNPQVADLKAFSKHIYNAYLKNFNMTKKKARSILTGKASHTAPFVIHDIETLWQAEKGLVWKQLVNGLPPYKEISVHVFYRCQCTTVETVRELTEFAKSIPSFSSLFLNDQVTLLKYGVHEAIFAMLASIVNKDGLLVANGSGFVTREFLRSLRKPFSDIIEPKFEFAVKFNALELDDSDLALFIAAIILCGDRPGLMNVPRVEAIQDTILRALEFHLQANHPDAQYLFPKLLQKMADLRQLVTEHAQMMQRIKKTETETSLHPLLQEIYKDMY
Summary of the method: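 PPARd-bla HEK293H cells (UAS-bla reporter) preincubated 5 h, then given compound plus 300 nM final L165041 agonist for 17 h at 37 C. Beta-lactamase activity read by LiveBLAzer B/G FRET substrate fluorescence after 2 h at room temperature.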

[12] = qHTS assay to identify small molecule antagonists of the farnesoid-X-receptor (FXR) signaling pathway - cell viability counter screen (AID 743221; active means well fitted cell-killing curve with a large enough effect in the repeat runs, not every such curve was filed as active; further: nearly all actives have a fitted effect of over 50% in size; further: potency means the concentration at half of the fitted maximal effect)
Summary of the method: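 In GeneBLAzer FXR-UAS-bla HEK 293T cells stimulated with 50 uM chenodeoxycholic acid (final), compounds acted for 16 h at 37 C. Viability was assessed afterwards by CellTiter-Glo luminescence.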

[13] = qHTS assay for small molecule activators of the heat shock response signaling pathway (AID 743210; active means well fitted activation curve with a large enough effect in the signal ratio in the repeat runs, with a control signal flat, not every such curve was filed as active; the % refers to the signal ratio; further: series mostly up to about 63 µM)
Summary of the method: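 HSE-bla HeLa cells (beta-lactamase reporter under heat shock response elements) were exposed to compounds for 5 h at 37 C, then loaded with LiveBLAzer B/G FRET substrate for 2.5 h at room temperature before fluorescence reading.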

[14] = target: Peroxisome proliferator-activated receptor delta (Homo sapiens) (UniProt Q03181); assay: qHTS assay to identify small molecule agonists of the peroxisome proliferator-activated receptor delta (PPARd) signaling pathway (AID 743212; calls by dose curve)
Summary of the method: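 GeneBLAzer PPARd UAS-bla HEK293H cells (beta-lactamase reporter under UAS control), plated and rested 5 h at 37 C, then exposed to compounds in DMSO at 37 C; LiveBLAzer B/G FRET substrate added, 2 h room temperature, fluorescence read.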

[15] = target: Bile acid receptor (Homo sapiens) (UniProt Q96RI1); assay: qHTS assay to identify small molecule agonists of the farnesoid-X-receptor (FXR) signaling pathway (AID 743220; active means well fitted activation curve with a large enough effect in the signal ratio in the repeat runs, not every such curve was filed as active; the % refers to the signal ratio)
Chain of Bile acid receptor (Homo sapiens) (Q96RI1 whole entry, looked up): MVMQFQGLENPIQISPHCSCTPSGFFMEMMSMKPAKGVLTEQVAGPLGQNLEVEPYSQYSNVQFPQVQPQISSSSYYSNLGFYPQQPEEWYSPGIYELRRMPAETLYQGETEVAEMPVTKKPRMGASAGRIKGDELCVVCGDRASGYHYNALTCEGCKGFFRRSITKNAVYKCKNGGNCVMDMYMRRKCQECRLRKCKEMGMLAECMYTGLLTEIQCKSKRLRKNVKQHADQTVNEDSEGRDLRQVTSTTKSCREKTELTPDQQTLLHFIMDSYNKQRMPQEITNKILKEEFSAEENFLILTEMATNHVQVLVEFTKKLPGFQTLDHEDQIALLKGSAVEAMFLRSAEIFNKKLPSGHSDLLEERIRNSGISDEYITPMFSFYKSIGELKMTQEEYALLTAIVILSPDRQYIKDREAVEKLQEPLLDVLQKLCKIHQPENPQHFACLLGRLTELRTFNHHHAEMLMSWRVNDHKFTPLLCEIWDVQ
Summary of the method: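 Beta-lactamase reporter under UAS control in GeneBLAzer FXR HEK 293T cells (5000/well) measured with LiveBLAzer FRET substrate after 2 h at room temperature. Compound exposure lasted 16 h at 37C.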

[16] = target: Peroxisome proliferator-activated receptor gamma (Homo sapiens) (UniProt P37231); assay: qHTS assay to identify small molecule agonists of the peroxisome proliferator-activated receptor gamma (PPARg) signaling pathway (AID 743094; active means well fitted activation curve with a large enough effect in the signal ratio in the repeat runs, not every such curve was filed as active; the % refers to the signal ratio; further: potency means the concentration at half of the fitted maximal effect)
Chain of Peroxisome proliferator-activated receptor gamma (Homo sapiens) (P37231 whole entry, looked up): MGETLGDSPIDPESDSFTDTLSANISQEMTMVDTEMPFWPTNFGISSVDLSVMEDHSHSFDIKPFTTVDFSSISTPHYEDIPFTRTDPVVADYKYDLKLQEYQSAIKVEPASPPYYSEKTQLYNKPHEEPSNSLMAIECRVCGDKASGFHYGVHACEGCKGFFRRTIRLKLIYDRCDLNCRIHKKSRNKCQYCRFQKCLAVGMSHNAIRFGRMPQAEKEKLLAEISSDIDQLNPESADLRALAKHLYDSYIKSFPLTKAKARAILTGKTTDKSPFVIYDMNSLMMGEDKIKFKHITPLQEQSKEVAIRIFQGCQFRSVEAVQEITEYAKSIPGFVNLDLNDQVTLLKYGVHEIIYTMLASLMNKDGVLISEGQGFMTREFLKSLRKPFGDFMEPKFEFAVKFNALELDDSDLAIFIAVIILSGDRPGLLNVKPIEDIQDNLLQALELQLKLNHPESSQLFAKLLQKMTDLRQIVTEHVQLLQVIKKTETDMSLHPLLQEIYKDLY
Summary of the method: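 GeneBLAzer PPARg UAS-bla HEK293H cells were plated, rested 5 h, then exposed to compounds for 17 h at 37C. Beta-lactamase activity was read by LiveBLAzer B/G FRET substrate fluorescence after 1 h at room temperature.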

[17] = target: Peroxisome proliferator-activated receptor gamma (Homo sapiens) (UniProt P37231); assay: qHTS assay to identify small molecule antagonists of the peroxisome proliferator-activated receptor gamma (PPARg) signaling pathway (AID 743191; calls by dose curve; further: series mostly up to about 63 µM; nearly all actives have a fitted effect of over 30% in size)
Summary of the method: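 GeneBLAzer PPARg UAS-bla HEK293H cells carrying a UAS-driven beta-lactamase reporter were plated at 3000 cells/well, preincubated 5 h at 37C, then given compound for 17 h at 37C; LiveBLAzer B/G FRET substrate was read after 1 h at room temperature.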

[18] = qHTS assay for small molecule agonists of the antioxidant response element (ARE) signaling pathway (AID 743202; active means well fitted activation curve with a large enough effect in the signal ratio in the repeat runs, not every such curve was filed as active; the % refers to the signal ratio; further: potency means the concentration at half of the fitted maximal effect)
Summary of the method: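 Read-out: LiveBLAzer B/G FRET substrate fluorescence after 2 h at room temperature, following 16 h compound treatment at 37 C of HepG2 cells carrying an ARE-driven beta-lactamase reporter.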

[19] = target: Vitamin D3 receptor (Homo sapiens) (UniProt P11473); assay: qHTS assay to identify small molecule agonists of the vitamin D receptor (VDR) signaling pathway (AID 743222; calls by dose curve)
Summary of the method: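 VDR-bla cells plated 4 h at 37 C, then exposed to compounds for 16 h at 37 C. Beta-lactamase reporter activity measured by fluorescence after 2 h room-temperature loading with LiveBLAzer B/G FRET substrate.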

Measured: Potency

O=C1C=CC(=O)N1c1ccccc1
active: [1] 9.69 µM | [3] 61.1 µM | [4] 13.8 µM | [5] 12.2 µM | [6] 21.9 µM | [7] 15.5 µM | [8] 49 µM | [9] 12.3 µM
inactive: [2]

Cc1cc2c(C(C)C)c(O)c(O)c(C=O)c2c(O)c1-c1c(C)cc2c(C(C)C)c(O)c(O)c(C=O)c2c1O
inactive: [2]
active: [1] 26.6 µM | [4] 8.41 µM | [5] 8.41 µM | [6] 13.3 µM | [7] 9.44 µM | [10] 11.9 µM | [11] 18.8 µM | [8] 10.6 µM | [12] 16.8 µM

CCCCCCCCCCCCCC[n+]1ccccc1
inactive: [2]
active: [1] 54.5 µM | [3] 54.5 µM | [4] 17.4 µM | [5] 27.3 µM | [6] 30.9 µM | [7] 24.5 µM | [10] 24.5 µM | [12] 54.9 µM | [9] 43.6 µM

CCN(CC)CCNc1ccc(CO)c2sc3ccccc3c(=O)c12
active: [2] 0.531 µM | [3] 6.68 µM | [5] 6.68 µM | [7] 18.8 µM | [10] 13.3 µM | [11] 23.7 µM | [8] 13.3 µM
inactive: [1] | [6] | [13] | [14] | [15]

O=C(O)CCn1c2c(c3ccccc31)C[C@H](NS(=O)(=O)c1ccc(F)cc1)CC2
inactive: [1] | [2] | [3] | [4] | [6] | [7] | [10] | [8] | [12]

CN(C)CCCN1c2ccccc2Sc2ccc(C(F)(F)F)cc21
active: [3] 23.7 µM | [5] 29.8 µM | [7] 29.8 µM | [8] 11.9 µM
inactive: [1] | [2] | [6] | [13] | [15]

CCCCCCCCCCCCCCNCCO
active: [2] 10.6 µM | [5] 26.6 µM
not listed: [4] | [10] | [15] | [16] | [17] | [18] | [19]
inactive: all other assays above

CCCCCCCCCCCCN(CCO)CCO
active: [1] 48.4 µM | [4] 54.7 µM | [5] 54.3 µM | [6] 54.7 µM | [7] 38.7 µM | [10] 48.8 µM | [8] 54.7 µM
inactive: [2]

O=C(O)Cc1ccc(OCCNC[C@H](O)c2ccccc2)cc1
not listed: [3] | [11] | [13] | [14] | [19]
inactive: all other assays above

c1cc2c3c(c1)ccc1cccc(c13)C2
inactive: [1] | [2] | [3] | [14] | [10] | [11] | [12] | [19]
active: [7] 56.1 µM

Oc1c(Br)cc(Br)c2cccnc12
active: [2] 0.668 µM | [7] 2.98 µM
inactive: [1] | [3] | [5] | [6] | [8] | [12]

CC=O
inactive: [2]
active: [1] 36 µM | [4] 25.7 µM | [5] 32 µM | [6] 22.9 µM | [7] 45.7 µM | [10] 40.7 µM | [8] 45.7 µM | [12] 64.5 µM

C=CCCCCCCC=C
inactive: [1] | [2] | [3] | [4] | [5] | [9]
active: [6] 49.1 µM

O=C1NCCN1CCN1CCC(c2cn(-c3ccc(F)cc3)c3ccc(Cl)cc23)CC1
active: [1] 29.8 µM | [3] 23.7 µM | [4] 29.8 µM | [5] 26.6 µM | [7] 23.7 µM | [10] 23.7 µM | [8] 23.7 µM | [12] 33.5 µM
inactive: [2] | [6]

CC1(C)C(=O)N(Br)C(=O)N1Br
not listed: [3] | [9] | [16] | [19]
inactive: all other assays above

COc1cc(C=C2CCC/C(=C\c3ccc(O)c(OC)c3)C2=O)ccc1O
inactive: [2]
active: [1] 21.1 µM | [3] 23.7 µM | [4] 21.1 µM | [5] 26.6 µM | [7] 29.8 µM | [8] 21.1 µM | [12] 23.7 µM

CC(=O)OC(OC(C)=O)c1ccc([N+](=O)[O-])o1
active: [1] 13.9 µM | [4] 49.8 µM | [18] 15.6 µM | [5] 62.2 µM | [6] 19.8 µM | [7] 49.8 µM
inactive: [2]

COc1ccc2sc(C(=O)Nc3nnn[nH]3)c(OC(C)C)c2c1
inactive: [1] | [2] | [5] | [13] | [10] | [8] | [15] | [12]
active: [16] 5.47 µM

O=C1NC2CCCCN2C12CCN(CCCN1c3ccccc3CCc3ccc(Cl)cc31)CC2 (centres undefined)
inactive: [15]
active: [2] 13.3 µM | [3] 23.7 µM | [4] 26.6 µM | [5] 29.8 µM | [6] 29.8 µM | [7] 29.8 µM | [10] 26.6 µM | [11] 29.8 µM | [8] 23.7 µM | [12] 29.8 µM

CCNc1nc(NC(C)CC)nc(OC)n1 (centres undefined)
not listed: [2] | [6] | [10] | [11] | [13] | [18]
inactive: all other assays above

C[C@@]12C(=O)OC(=O)[C@]1(C)C1CCC2O1
active: [1] 3.59 µM | [3] 0.569 µM | [5] 4.22 µM | [10] 8.41 µM | [8] 11.9 µM | [12] 13.3 µM
inactive: [4] | [6] | [13]

ClC/C=C\CCl
not listed: [2] | [8] | [15] | [16] | [18]
inactive: all other assays above

CCCCOc1ccc(C(=O)CCN2CCCCC2)cc1
active: [5] 26.6 µM | [7] 11.9 µM
not listed: [2] | [9] | [12] | [13] | [18] | [19]
inactive: all other assays above

C1CC(COCC2CO2)CCC1COCC1CO1 (centres undefined)
active: [18] 54.5 µM
not listed: [1] | [6] | [9] | [11] | [15]
inactive: all other assays above

Cc1c(C)n(Cc2ccccc2)c2ccc(C(=O)OCCN(C)C)cc12
active: [7] 26.6 µM
inactive: [1] | [16] | [4] | [5] | [6] | [15] | [12] | [9]

C=CC(C)(CCC=C(C)C)OC(=O)/C=C/c1ccccc1 (centres undefined)
not listed: [1] | [6] | [10] | [11] | [13] | [17] | [18] | [19]
inactive: all other assays above
